Measured values from PubChem BioAssay (NCI).
The panel holds about 83,000 compounds, 20% with a hit somewhere; the sample as a whole holds those more often.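 Each cell line was grown in a 96-well plate and treated with one concentration of compound for 48 hours. Values below 10 were considered active.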 Values without a mark were called inactive. The source made the active and inactive calls.

Legend:
Assay in all cases: NCI-60 one-dose screen, 48 h (100 = growth as untreated, 0 = no growth, -100 = all killed)
Settings in all cases: 10 µM unless noted
SR leukemia = test system: SR leukemia
RPMI-8226 leukemia = test system: RPMI-8226 leukemia
OVCAR-8 ovarian = test system: OVCAR-8 ovarian
OVCAR-5 ovarian = test system: OVCAR-5 ovarian
OVCAR-4 ovarian = test system: OVCAR-4 ovarian
SK-OV-3 ovarian = test system: SK-OV-3 ovarian
IGROV1 ovarian = test system: IGROV1 ovarian
OVCAR-3 ovarian = test system: OVCAR-3 ovarian
HS 578T breast = test system: HS 578T breast
NCI/ADR-RES ovarian = test system: NCI/ADR-RES ovarian
T-47D breast = test system: T-47D breast
BT-549 breast = test system: BT-549 breast
MDA-MB-435 melanoma = test system: MDA-MB-435 melanoma
SW-620 colon = test system: SW-620 colon
MCF7 breast = test system: MCF7 breast
HCC-2998 colon = test system: HCC-2998 colon
KM12 colon = test system: KM12 colon
HCT-116 colon = test system: HCT-116 colon

Cn1c(=O)c2c(nc(Br)n2CC(=O)Nc2ccc(F)cc2)n(C)c1=O
growth (SR leukemia): 89.2% | growth (RPMI-8226 leukemia): 79.1% | growth (OVCAR-8 ovarian): 103% | growth (OVCAR-5 ovarian): 103% | growth (OVCAR-4 ovarian): 120% | growth (SK-OV-3 ovarian): 102% | growth (IGROV1 ovarian): 107% | growth (OVCAR-3 ovarian): 114% | growth (HS 578T breast): 100% | growth (NCI/ADR-RES ovarian): 102% | growth (T-47D breast): 87.2% | growth (BT-549 breast): 101% | growth (MDA-MB-435 melanoma): 112% | growth (SW-620 colon): 105% | growth (MCF7 breast): 99.2% | growth (HCC-2998 colon): 114% | growth (KM12 colon): 101%

COc1ccc(-c2cc(=O)oc3ccc(Cl)cc23)cc1F
growth (SR leukemia): 11.2% | growth (RPMI-8226 leukemia): 28.1% | growth (OVCAR-8 ovarian): 20.3% | growth (OVCAR-5 ovarian): 54.7% | growth (OVCAR-4 ovarian): 55.9% | growth (SK-OV-3 ovarian): 0.514% (active) | growth (IGROV1 ovarian): 43.1% | growth (OVCAR-3 ovarian): 6.02% (active) | growth (HS 578T breast): 20.1% | growth (NCI/ADR-RES ovarian): 6.24% (active) | growth (T-47D breast): 50.5% | growth (BT-549 breast): 18.9% | growth (MDA-MB-435 melanoma): -21.1% (active) | growth (SW-620 colon): 23.5% | growth (MCF7 breast): 17.4% | growth (HCC-2998 colon): 19.6% | growth (KM12 colon): 11.2%

CCN(CC)CCCCCCNc1ccnc2cc(Cl)ccc12
growth (SR leukemia): 28.2% | growth (RPMI-8226 leukemia): 130% | growth (OVCAR-8 ovarian): 117% | growth (OVCAR-5 ovarian): 112% | growth (OVCAR-4 ovarian): 75.2% | growth (SK-OV-3 ovarian): 98.2% | growth (IGROV1 ovarian): 124% | growth (OVCAR-3 ovarian): 84.6% | growth (HS 578T breast): 92.4% | growth (NCI/ADR-RES ovarian): 104% | growth (T-47D breast): 91% | growth (BT-549 breast): 86.3% | growth (MDA-MB-435 melanoma): 88.5% | growth (SW-620 colon): 83.3% | growth (MCF7 breast): 82.7% | growth (HCC-2998 colon): 107% | growth (KM12 colon): 84.9%

O=C1c2ccccc2NC(c2cn(-c3ccccc3)nc2-c2cccs2)N1Cc1ccccc1 (stereo not given)
growth (SR leukemia): 66.8% | growth (RPMI-8226 leukemia): 76.2% | growth (OVCAR-8 ovarian): 90.3% | growth (OVCAR-5 ovarian): 90% | growth (OVCAR-4 ovarian): 87.1% | growth (SK-OV-3 ovarian): 84% | growth (IGROV1 ovarian): 69.3% | growth (OVCAR-3 ovarian): 89.3% | growth (HS 578T breast): 94.3% | growth (NCI/ADR-RES ovarian): 73.2% | growth (T-47D breast): 54.9% | growth (BT-549 breast): 88.5% | growth (MDA-MB-435 melanoma): 97.5% | growth (SW-620 colon): 97.3% | growth (MCF7 breast): 72% | growth (HCC-2998 colon): 95.1% | growth (KM12 colon): 83.7%

COc1ccc(-c2cc(-c3c(C)oc4cc5occc5c(OC)c4c3=O)nc(N)c2C#N)cc1OC
growth (SR leukemia): 5.99% (active) | growth (RPMI-8226 leukemia): 55.2% | growth (OVCAR-8 ovarian): 61.2% | growth (OVCAR-5 ovarian): 92.9% | growth (OVCAR-4 ovarian): 74.6% | growth (SK-OV-3 ovarian): 75.7% | growth (IGROV1 ovarian): 51.8% | growth (OVCAR-3 ovarian): 77.4% | growth (HS 578T breast): 53.5% | growth (NCI/ADR-RES ovarian): 61.9% | growth (T-47D breast): 41.2% | growth (BT-549 breast): 70.8% | growth (MDA-MB-435 melanoma): 17.6% | growth (SW-620 colon): 57.5% | growth (MCF7 breast): 24.8% | growth (HCT-116 colon): 53.7% | growth (HCC-2998 colon): 98% | growth (KM12 colon): 59.6%

Cc1cc2nc3c4cc(N)ccc4n(CCN(C)C)c3nc2cc1C
growth (SR leukemia): -0.184% (active) | growth (RPMI-8226 leukemia): -7.46% (active) | growth (OVCAR-8 ovarian): 13.7% | growth (OVCAR-5 ovarian): 18.5% | growth (OVCAR-4 ovarian): 14.6% | growth (SK-OV-3 ovarian): 18.4% | growth (IGROV1 ovarian): 3.64% (active) | growth (OVCAR-3 ovarian): 22.3% | growth (HS 578T breast): 41.8% | growth (NCI/ADR-RES ovarian): 2.88% (active) | growth (T-47D breast): 16.1% | growth (BT-549 breast): 45% | growth (MDA-MB-435 melanoma): 14.6% | growth (SW-620 colon): 7.31% (active) | growth (MCF7 breast): -19.6% (active) | growth (HCC-2998 colon): 17% | growth (KM12 colon): 17.4%

Cn1c(=O)c2c(ncn2CC(=O)Nc2ccc(S(N)(=O)=O)cc2)n(C)c1=O
growth (SR leukemia): 105% | growth (RPMI-8226 leukemia): 99.9% | growth (OVCAR-8 ovarian): 105% | growth (OVCAR-5 ovarian): 105% | growth (OVCAR-4 ovarian): 108% | growth (SK-OV-3 ovarian): 87.8% | growth (IGROV1 ovarian): 112% | growth (OVCAR-3 ovarian): 106% | growth (HS 578T breast): 101% | growth (NCI/ADR-RES ovarian): 106% | growth (T-47D breast): 93.2% | growth (BT-549 breast): 92.8% | growth (MDA-MB-435 melanoma): 108% | growth (SW-620 colon): 103% | growth (MCF7 breast): 98.6% | growth (HCC-2998 colon): 114% | growth (KM12 colon): 101%

Cc1csc(Nc2nc(-c3cccc(Br)c3)nc(C(Cl)(Cl)Cl)n2)n1
growth (SR leukemia): 67.7% | growth (RPMI-8226 leukemia): 35.8% | growth (OVCAR-8 ovarian): 75.6% | growth (OVCAR-5 ovarian): 69.9% | growth (OVCAR-4 ovarian): 76.8% | growth (SK-OV-3 ovarian): 76.1% | growth (IGROV1 ovarian): 91.9% | growth (OVCAR-3 ovarian): 14.9% | growth (HS 578T breast): 59.6% | growth (NCI/ADR-RES ovarian): 60.4% | growth (T-47D breast): 13.9% | growth (BT-549 breast): 85.4% | growth (MDA-MB-435 melanoma): 65.3% | growth (SW-620 colon): 52.6% | growth (MCF7 breast): 28.9% | growth (HCC-2998 colon): 16.1% | growth (KM12 colon): 27.7%

C=C(C)[C@@H]1CC[C@]2(/C=N/Nc3ccncc3)CC[C@]3(C)[C@H](CC[C@@H]4[C@@]5(C)CCCNC(C)(C)[C@@H]5CC[C@]43C)[C@@H]12
growth (SR leukemia): 17.9% | growth (RPMI-8226 leukemia): 28.7% | growth (OVCAR-8 ovarian): 95.2% | growth (OVCAR-5 ovarian): 105% | growth (OVCAR-4 ovarian): 89.9% | growth (SK-OV-3 ovarian): 113% | growth (IGROV1 ovarian): 96.4% | growth (OVCAR-3 ovarian): 84.5% | growth (HS 578T breast): 83.2% | growth (NCI/ADR-RES ovarian): 94.5% | growth (T-47D breast): 64.5% | growth (BT-549 breast): 77.2% | growth (MDA-MB-435 melanoma): 86.7% | growth (SW-620 colon): 41.4% | growth (MCF7 breast): 63.2% | growth (HCT-116 colon): 43.8% | growth (HCC-2998 colon): 71.3% | growth (KM12 colon): 82.1%
